From PubChem BioAssay AID463173 (ICCB-Longwood Screening Facility, Harvard Medical School, 2010)
In all, about 52,000 compounds went through this assay and about 4,300 (8.3%) were called active. The full list was thinned out, with actives kept by preference. Unmarked numbers belong to inactive results. No stated cut-off is given here; in the data, active means survival mostly below about 52% (no sharp cut-off); inactive means mostly above about 56%.

System: DeltatarO mutant
Assay: S. aureus survival, RN4220 and DeltatarO strains – OD600, teichoic acid synthesis inhibitors, primary screen (AID 463173)
Settings: S. aureus RN4220 wild type/DeltatarO growth, OD600, 18 h, stronger effect = lower value, screened at 18.75 µg/mL (by protocol)

SMILES | survival
CCOc1ccccc1NC(=O)C1CCN(S(=O)(=O)c2ccc3[nH]c(=O)ccc3c2)CC1 | 63%
O=C(NC1CC1)C1CCN(C(=O)c2ccc(Cl)cc2)CC1 | 86%
CCC(=O)Nc1nnc(S(=O)(=O)N(C)Cc2ccc(Cl)cc2)s1 | 94%
CCN(Cc1ccccc1)C(=O)CN1C(=O)COc2ccc(S(=O)(=O)N3CCOCC3)cc21 | 98%
Cc1oc(-c2ccc(Cl)cc2)nc1Cn1c(=O)cc(C)c2c(C)nn(-c3cccc(F)c3)c21 | 82%
CCOC(=O)C1CCN(C(c2cc3ccc(OC)cc3n3nnnc23)c2nnnn2C2CCCC2)CC1 (stereo not drawn) | 101%
Cc1cc(C)cc(C(=O)Nc2ccc(-c3nc4ncccc4o3)cc2)c1 | 56%
O=S(=O)(c1ccc2nsnc2c1)N1CCCCC1 | 66%
CCOC(=O)c1cc(-c2ccc(C)cc2)n(CC(=O)Nc2ccc(OC)cc2OC)c1C | 97%
CC(C)OCCCN(Cc1ccco1)C(=O)c1cc2c(s1)-c1ccccc1OC2 | -5% (active)
Cc1cccc(C(=O)Nc2ccc3oc(-c4cccc5c(Br)cccc45)nc3c2)c1 | 67%
C[C@H](NC(=O)OC(C)(C)C)c1nnc(SCc2ccc(Cl)cc2Cl)o1 | 54%
Cc1cc(C)n(-c2nc3ccccc3nc2Nc2ccc(C(C)C)cc2)n1 | 8% (active)
CCOC(=O)c1ccc(N2CCN(c3cccc(Cl)c3)CC2)c(NC(=O)Nc2ccc(Cl)cc2)c1 | 92%
CCCn1cc(S(=O)(=O)c2ccc(C)c(C)c2)c(=O)c2cc(F)c(N3CCC(C)CC3)cc21 | 67%
C=CCN(CC=C)C(=O)COc1ccc(Cl)cc1Cl | 73%
Cc1ccc(Nc2ncc(C(=O)N3CCN(c4ccc(F)cc4)CC3)c3ccccc23)cc1Cl | 76%

SMILES | survival
COc1ccccc1N1CCN(C(=O)c2cn(C)c3ccc(S(=O)(=O)N(C)C4CCCCC4)cc3c2=O)CC1 | 83%
O=C(CSc1nc2ccccc2n1Cc1ccccc1)NCc1ccccc1 | 95%
COc1ccc2sc(N3C(=O)C4CC=C(C)CC4C3=O)nc2c1 (stereo not drawn) | 103%
COc1ccc(Cl)cc1NC(=O)CCc1nc(-c2ccccc2F)no1 | 20% (active)
COc1ccc(-c2nc3ccccc3o2)cc1NC(=O)C(C)(C)Oc1ccc(Br)cc1 | 4% (active)
O=C(Nc1ccc(Cl)cc1)N1CCN(c2ccc3nnc(-c4ccc(F)cc4)n3n2)CC1 | 68%
COc1ccccc1C(=O)Nc1nnc2n1CCS2 | 69%
O=C(NCc1cccnc1)c1cn(C2CC2)c2cc(N3CCN(C(=O)c4cccc(Cl)c4)CC3)c(F)cc2c1=O | 1% (active)
CN(C)c1ccc(CNC(=O)CCCN2C(=O)c3cccnc3Oc3ccc(Cl)cc32)cc1 | 81%
CCn1c2ccccc2c2cc(CN3CCN(Cc4ccccc4Cl)CC3)ccc21 | -1% (active)
CCC(Sc1nnc(C)n2c1cc1occc12)C(=O)Nc1ccccc1OC (stereo not drawn) | 77%
CCOc1ccc2oc(=O)cc(CN3CCN(c4ccc(OC)cc4)CC3)c2c1 | 73%
COc1cccc(NC(=O)C2CCCN(S(=O)(=O)c3cccc4nonc34)C2)c1 (stereo not drawn) | 90%
Cc1cc(C)n(CC(C)O)c(=O)c1C#N (stereo not drawn) | 108%
COc1cccc(CN(C(=O)COc2ccc(Cl)c(C)c2)C2CCS(=O)(=O)C2)c1 (stereo not drawn) | 71%
CCC1CN(C(=O)N2CCC(C(=O)NCc3ccco3)CC2)c2ccccc2O1 (stereo not drawn) | 66%
